Laboratory results: PubChem BioAssay (Tox21)
“And” between values parts separate entries of the source, which are not always exact repeats. Equal entries are not always repeated. Inconclusive results are not listed. The source made the active and inactive calls. Unless noted, the call rests on the fitted dose curve; in most records, active means well fitted curve in the direction sought with a large enough effect in the repeat runs; inconclusive means weak or mixed curves; inactive means no such curve, though single readings can be large; an effect the other way counts as inactive or inconclusive.

Assays:
[1] = qHTS assay to identify small molecule antagonists of the peroxisome proliferator-activated receptor delta (PPARd) signaling pathway - cell viability counter screen (AID 743213); further: nearly all actives have a fitted effect of over 50% in size; further: potency means the concentration at half of the fitted maximal effect
In short: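 Viability counter-screen, qHTS format: PPARd-bla HEK293H, L165041 300 nM final, 17 h compound exposure at 37 C, CellTiter-Glo luminescence after 30 min RT.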

[2] = qHTS assay to identify small molecule antagonists of the vitamin D receptor (VDR) signaling pathway - cell viability counter screen (AID 743225); further: nearly all actives have a fitted effect of over 50% in size; further: potency means the concentration at half of the fitted maximal effect
In short: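 Luminescent cell viability (CellTiter-Glo) in VDR-bla HEK 293T cells after 16 h compound exposure at 37C in the presence of 3 nM final 1-alpha,25-dihydroxy vitamin D3.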

[3] = qHTS assay to identify small molecule agonists of the NFkB signaling pathway - cell viability counter screen (AID 1159515; calls by dose curve; further: nearly all actives have a fitted effect of over 55% in size; further: potency means the concentration at half of the fitted maximal effect)
In short: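 Plate 2,000 NFkB-bla ME-180 cells/well; incubate overnight. Add compounds, 5 hr at 37 C. Add FRET substrate, 1.5 hr RT. Add CellTiter-Glo, 30 min RT; read luminescence.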

[4] = qHTS assay to identify small molecule antagonists of the retinoid-related orphan receptor gamma (ROR-gamma) signaling pathway - cell viability counter screen (AID 1159520); further: nearly all actives have a fitted effect of over 50% in size; further: potency means the concentration at half of the fitted maximal effect
In short: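 Cytotoxicity was read from cellular ATP (CellTiter-Glo luminescence) after 16 hr at 37 C with 1 uM doxycycline induction. The inducer was added 2 hr after compound transfer to Tet-on ROR gamma CHO cells.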

[5] = qHTS assay to identify small molecule agonists of the AP-1 signaling pathway (AID 1159526; calls by dose curve)
[6] = target: Bile acid receptor (Homo sapiens) (UniProt Q96RI1); assay: qHTS assay to identify small molecule antagonists of the farnesoid-X-receptor (FXR) signaling pathway (AID 743217; active means well fitted inhibition curve with a large enough effect in the signal ratio in the repeat runs, not every such curve was filed as active; the % refers to the signal ratio)
In short: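 FRET fluorescence after 2 h room-temperature LiveBLAzer loading gives the readout. Prior step: FXR-bla HEK 293T cells, seeded and incubated 5 h, received test compounds plus 50 uM final CDCA for 16 h at 37 °C.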

[7] = target: Bile acid receptor (Homo sapiens) (UniProt Q96RI1); assay: qHTS assay to identify small molecule agonists of the farnesoid-X-receptor (FXR) signaling pathway (AID 743220; active means well fitted activation curve with a large enough effect in the signal ratio in the repeat runs, not every such curve was filed as active; the % refers to the signal ratio)
In short: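 FXR-UAS-bla HEK 293T cells carrying a UAS-driven beta-lactamase reporter were plated for 5 h at 37C/5% CO2, then exposed to DMSO-dissolved Tox21 10K compounds for 16 h at 37C. A LiveBLAzer B/G FRET substrate was loaded for 2 h at room temperature before fluorescence reading.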

[8] = qHTS assay to identify small molecule antagonists of the farnesoid-X-receptor (FXR) signaling pathway - cell viability counter screen (AID 743221; active means well fitted cell-killing curve with a large enough effect in the repeat runs, not every such curve was filed as active; further: nearly all actives have a fitted effect of over 50% in size; further: potency means the concentration at half of the fitted maximal effect)
In short: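 In GeneBLAzer FXR-UAS-bla HEK 293T cells stimulated with 50 uM chenodeoxycholic acid (final), compounds acted for 16 h at 37 C. Viability was assessed afterwards by CellTiter-Glo luminescence.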

[9] = target: Vitamin D3 receptor (Homo sapiens) (UniProt P11473); assay: qHTS assay to identify small molecule agonists of the vitamin D receptor (VDR) signaling pathway (AID 743222; calls by dose curve)
In short: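 Following 4 h attachment at 37C, VDR-bla cells (2,000 per well) received DMSO-dissolved compounds or controls. After 16 h incubation, LiveBLAzer B/G FRET substrate was added and fluorescence read 2 h later at room temperature.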

[10] = qHTS assay to identify small molecule agonists of the vitamin D receptor (VDR) signaling pathway - cell viability counter screen (AID 743224); further: nearly all actives have a fitted effect of over 50% in size; further: potency means the concentration at half of the fitted maximal effect
In short: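 In parallel with the bla FRET readout, cytotoxicity toward VDR-bla cells after 16 h compound exposure was assessed by CellTiter-Glo, with luminescence recorded after a 30 min room-temperature incubation.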

[11] = target: Nuclear receptor ROR-gamma (Homo sapiens) (UniProt P51449); assay: qHTS assay to identify small molecule antagonists of the retinoid-related orphan receptor gamma (ROR-gamma) signaling pathway (AID 1159521; further: nearly all actives have a fitted effect of over 50% in size; further: potency means the concentration at half of the fitted maximal effect)
In short: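 CHO cells expressing RORγ under a TET-on promoter, luciferase under RORE control. Dox 1 uM final, 16 h; compounds added 2 h prior. Luminescence decrease measured.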

[12] = qHTS assay to identify small molecule agonists of the RXR signaling pathway - cell viability counter screen (AID 1159529); further: nearly all actives have a fitted effect of over 50% in size; further: potency means the concentration at half of the fitted maximal effect
In short: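 Same-well viability check after the LiveBLAzer FRET read: CellTiter-Glo added, luminescence measured after 30 min at room temperature. Reporter HEK 293T cells had been treated with compounds for 16 hr following a 5 hr preincubation.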

[13] = qHTS assay to identify small molecule agonists of the farnesoid-X-receptor (FXR) signaling pathway - cell viability counter screen (AID 743218); further: nearly all actives have a fitted effect of over 45% in size; further: potency means the concentration at half of the fitted maximal effect
In short: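 Readout: CellTiter-Glo luminescence, 30 min RT, multiplexed after the FXR-bla FRET reading. HEK 293T FXR-UAS-bla cells received compound 5 h post-plating and were incubated 16 h at 37 C.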

[14] = target: Peroxisome proliferator-activated receptor delta (Homo sapiens) (UniProt Q03181); assay: qHTS assay to identify small molecule agonists of the peroxisome proliferator-activated receptor delta (PPARd) signaling pathway (AID 743212; calls by dose curve;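 further: HEK293H cells with PPARd UAS beta-lactamase reporter GeneBLAzer system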)
In short: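 Steps: seed PPARd-bla HEK293H cells; incubate 5 h, 37 C, 5% CO2; add compounds in DMSO; incubate, 37 C; add LiveBLAzer B/G FRET substrate; hold 2 h at room temperature; measure fluorescence.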

[15] = target: Peroxisome proliferator-activated receptor delta (Homo sapiens) (UniProt Q03181); assay: qHTS assay to identify small molecule antagonists of the peroxisome proliferator-activated receptor delta (PPARd) signaling pathway (AID 743215; active means well fitted inhibition curve with a large enough effect in the signal ratio in the repeat runs, not every such curve was filed as active; the % refers to the signal ratio;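 further: cells stimulated with agonist L165041 at 300 nM final during compound exposure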; further: potency means the concentration at half of the fitted maximal effect)
In short: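 Fluorescence from cleaved LiveBLAzer B/G FRET substrate (2 h, room temperature) reports PPARd-driven beta-lactamase in HEK293H UAS-bla cells. Cells had been treated 17 h at 37 C with compound plus 300 nM final L165041.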

[16] = qHTS assay to identify small molecule agonists of the AP-1 signaling pathway - cell viability counter screen (AID 1159525; calls by dose curve; further: nearly all actives have a fitted effect of over 55% in size; further: potency means the concentration at half of the fitted maximal effect)
In short: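 Intracellular ATP by Cell Titer Glo luminescence (30 min, RT) in the same ME-180 AP-1-bla wells after the 5 h compound exposure at 37 °C. Normalised to tetra n-octyl ammonium bromide and DMSO controls.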

[17] = target: Retinoic acid receptor RXR-alpha (Homo sapiens) (UniProt P19793); assay: qHTS assay to identify small molecule agonists of the RXR signaling pathway (AID 1159527; calls by dose curve; further: nearly all actives have a fitted effect of over 35% in size)
In short: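 Beta-lactamase reporter assay, agonist format. Engineered HEK 293T line, charcoal-stripped FBS at 2%, overnight (16 hr) exposure, fluorescence at 460 and 530 nm after 405 nm excitation.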

[18] = target: Vitamin D3 receptor (Homo sapiens) (UniProt P11473); assay: qHTS assay to identify small molecule antagonists of the vitamin D receptor (VDR) signaling pathway (AID 743223; active means well fitted inhibition curve with a large enough effect in the signal ratio in the repeat runs, not every such curve was filed as active; the % refers to the signal ratio)
In short: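 Agonist 1alpha,25-dihydroxyvitamin D3 (3 nM in well) was added with each compound to VDR-bla cells preincubated 4 h. Cells stood 16 h at 37C, then FRET substrate 2 h at room temperature; fluorescence intensity recorded.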

[19] = qHTS assay to identify small molecule agonists of the endoplasmic reticulum stress response signaling pathway - cell viability counter screen (AID 1159517; calls by dose curve; further: nearly all actives have a fitted effect of over 50% in size; further: potency means the concentration at half of the fitted maximal effect)
In short: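 After overnight attachment, ESRE-bla HeLa cells were treated with Tox21 library compounds for 5 hr. CellTiter-Glo luminescence, read 30 min post-addition at room temperature, reported viability.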

Measured: Potency

Sequence of Peroxisome proliferator-activated receptor delta (Homo sapiens) (Q03181 whole entry, looked up): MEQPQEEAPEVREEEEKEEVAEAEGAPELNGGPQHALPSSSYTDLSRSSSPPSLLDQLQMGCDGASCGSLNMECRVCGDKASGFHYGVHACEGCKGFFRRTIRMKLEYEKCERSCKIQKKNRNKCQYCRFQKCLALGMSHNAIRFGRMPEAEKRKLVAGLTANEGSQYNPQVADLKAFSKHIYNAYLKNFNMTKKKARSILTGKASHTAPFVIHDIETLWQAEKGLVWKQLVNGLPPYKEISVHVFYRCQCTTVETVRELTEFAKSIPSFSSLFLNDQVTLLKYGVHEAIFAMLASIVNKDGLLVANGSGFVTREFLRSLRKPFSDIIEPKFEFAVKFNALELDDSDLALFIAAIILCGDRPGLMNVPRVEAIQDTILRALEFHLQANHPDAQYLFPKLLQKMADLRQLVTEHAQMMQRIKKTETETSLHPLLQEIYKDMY
Sequence of Bile acid receptor (Homo sapiens) (Q96RI1 whole entry, looked up): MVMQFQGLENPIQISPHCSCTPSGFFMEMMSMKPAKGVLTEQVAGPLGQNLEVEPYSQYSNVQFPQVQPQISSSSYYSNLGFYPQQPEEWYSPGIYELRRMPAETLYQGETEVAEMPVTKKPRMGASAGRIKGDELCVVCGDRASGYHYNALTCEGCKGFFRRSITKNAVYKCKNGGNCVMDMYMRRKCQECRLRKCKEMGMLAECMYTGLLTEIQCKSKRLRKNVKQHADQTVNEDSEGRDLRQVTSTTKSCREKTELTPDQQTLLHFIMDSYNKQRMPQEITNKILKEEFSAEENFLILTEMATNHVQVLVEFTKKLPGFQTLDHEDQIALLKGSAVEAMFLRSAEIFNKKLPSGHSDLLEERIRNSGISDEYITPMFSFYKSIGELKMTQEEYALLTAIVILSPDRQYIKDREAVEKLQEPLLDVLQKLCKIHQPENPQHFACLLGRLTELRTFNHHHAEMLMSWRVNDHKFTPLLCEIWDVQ
Sequence of Vitamin D3 receptor (Homo sapiens) (P11473 whole entry, looked up): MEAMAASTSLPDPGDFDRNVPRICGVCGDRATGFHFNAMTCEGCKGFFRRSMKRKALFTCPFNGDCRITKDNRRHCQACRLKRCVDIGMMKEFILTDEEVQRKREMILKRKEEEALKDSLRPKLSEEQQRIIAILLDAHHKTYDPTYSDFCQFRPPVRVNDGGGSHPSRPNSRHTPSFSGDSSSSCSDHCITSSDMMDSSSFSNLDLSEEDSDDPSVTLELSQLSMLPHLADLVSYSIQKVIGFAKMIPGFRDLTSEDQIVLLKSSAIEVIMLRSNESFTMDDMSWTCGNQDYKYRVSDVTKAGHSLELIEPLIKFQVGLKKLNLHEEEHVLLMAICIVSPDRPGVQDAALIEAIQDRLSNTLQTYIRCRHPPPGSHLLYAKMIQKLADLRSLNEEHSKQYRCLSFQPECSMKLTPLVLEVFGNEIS
Sequence of Retinoic acid receptor RXR-alpha (Homo sapiens) (P19793 whole entry, looked up): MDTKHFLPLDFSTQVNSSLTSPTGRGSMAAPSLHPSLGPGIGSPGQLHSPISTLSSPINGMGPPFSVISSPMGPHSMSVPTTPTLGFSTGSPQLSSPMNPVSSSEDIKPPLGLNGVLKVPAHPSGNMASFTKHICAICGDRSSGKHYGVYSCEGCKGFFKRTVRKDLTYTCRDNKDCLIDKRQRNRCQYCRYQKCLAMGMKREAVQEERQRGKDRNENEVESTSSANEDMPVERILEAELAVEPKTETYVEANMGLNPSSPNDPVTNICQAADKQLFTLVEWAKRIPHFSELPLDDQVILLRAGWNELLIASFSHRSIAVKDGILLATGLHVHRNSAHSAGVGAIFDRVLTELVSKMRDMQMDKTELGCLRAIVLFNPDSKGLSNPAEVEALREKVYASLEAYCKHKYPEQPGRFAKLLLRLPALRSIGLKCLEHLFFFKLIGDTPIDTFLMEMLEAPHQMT

C[C@@H]1O[C@@H](O[C@H]2C[C@@H](O)[C@]3(CO)[C@H]4[C@H](O)C[C@]5(C)[C@@H](C6=CC(=O)OC6)CC[C@]5(O)[C@@H]4CC[C@]3(O)C2)[C@H](O)[C@H](O)[C@H]1O
inactive: [4] | [5]
active: [1] 16.5 nM and 133 nM | [2] 16.5 nM and 107 nM | [3] 0.0261 µM

O=c1ssc(Cl)c1Cl
active: [10] 43.6 µM | [3] 27.5 µM | [4] 15.4 µM | [11] 17.2 µM
inactive: [6] | [7] | [8] | [9] | [12]

CCOP(=O)(NC(C)C)Oc1ccc(SC)c(C)c1 (stereo not drawn)
inactive: [13] | [8] | [10] | [3] | [4] | [12]
active: [11] 9.69 µM

CCOP(=S)(OCC)OC(Cl)C(Cl)(Cl)Cl (stereo not drawn)
not listed: [1] | [4] | [5] | [6] | [7] | [18] | [19]
inactive: all other assays above

Cc1ccc(OP(=O)(Oc2ccccc2)Oc2ccccc2)cc1
not listed: [6] | [10] | [11] | [17] | [19]
inactive: all other assays above

CC(C)OC(=O)C(O)(c1ccc(Cl)cc1)c1ccc(Cl)cc1
active: [3] 49 µM | [4] 68.6 µM | [11] 54.5 µM | [16] 34.7 µM | [12] 38.9 µM
inactive: [14] | [1] | [15] | [6] | [7] | [8]

BrC(Br)C(Br)(Br)Br
active: [1] 39.1 µM
inactive: [7] | [8] | [9] | [3] | [19] | [16] | [5]

CCCCCCCCCCCCCCCCCCn1cc[n+](C)c1
active: [1] 7.72 µM | [15] 19.4 µM | [13] 48.7 µM | [8] 34.5 µM | [10] 9.72 µM | [2] 19.4 µM | [3] 48.7 µM | [4] 60.8 µM | [12] 10.9 µM
inactive: [16] | [5]

[CH3][Hg][Cl]
active: [13] 13.8 µM | [8] 38.8 µM | [3] 10.9 µM | [19] 21.8 µM | [12] 6.15 µM

O=c1c(C2CC(c3ccc(-c4ccc(Br)cc4)cc3)Cc3ccccc32)c(O)sc2ccccc12 (stereo not drawn)
active: [11] 2.66 µM
inactive: [1] | [8] | [3] | [4] | [5] | [12]

COc1cc(C=O)cc2c1[C@H](COC(N)=O)[C@]1(OC(C)=O)ON2C[C@H]2[C@@H]1N2C(C)=O
inactive: [14] | [1] | [9] | [10] | [2] | [3] | [4] | [16] | [5] | [12]

C=CC(=O)OCCCCOC(=O)C=C
inactive: [2] | [3] | [12]
active: [1] 43.6 µM | [13] 54.9 µM | [4] 19.3 µM

CCCCCCCCCCCCCN1CC(C)OC(C)C1 (stereo not drawn)
inactive: [14] | [1] | [15] | [8] | [2] | [3] | [4] | [11] | [5] | [12]

N#CSCSC#N
inactive: [7]
active: [1] 44.6 µM and 48.5 µM | [2] 50.1 µM and 34.3 µM | [3] 25.1 µM | [4] 15.7 µM and 4.28 µM | [11] 12.1 µM | [12] 17.8 µM and 17.2 µM

COc1ccc(OC)c(CC(C)N)c1 (stereo not drawn)
not listed: [6] | [7] | [9] | [19]
inactive: all other assays above

CN(C)c1ccc(N=Nc2ccccc2)cc1
not listed: [9] | [12] | [16] | [17] | [19]
inactive: all other assays above

Oc1c(Br)c(Br)c(Br)c(Br)c1Br
active: [11] 24.5 µM
inactive: [7] | [3] | [4] | [16]

O=[N+]([O-])O.O=[N+]([O-])O.[Cd]
inactive: [3] | [19] | [16]
active: [1] 5.49 µM | [8] 6.16 µM | [2] 19.5 µM | [12] 43.6 µM
